The source of these data is PubChem BioAssay (NCATS).

Experiment [1] has as its target Cytochrome P450 3A7 (Homo sapiens) (UniProt P24462). The experiment in a line: Cytochrome P450 family 3 subfamily A member 7 (CYP3A7) small molecule antagonists: luciferase biochemical qHTS assay (AID 1963596). Further: nearly all actives have a fitted effect of over 40% in size. Further: potency means the concentration at half of the fitted maximal effect. On activity change, negative = inhibition: on the % scale 0 is the no-effect control and ±100 the full control effect. The gist of the method:
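Enzyme-substrate mix + cpd (DMSO), 10 min RT; + NADPH regen system, 1 h RT; + luciferin detection reagent, 20 min RT; luminescence read. Proluciferin substrate, P450-Glo format, 1536-well qHTS.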
On the technique in general: qHTS replaces the single test concentration by a dilution series.

Experiment [2] in a line: Viability qHTS for spleen associated tyrosine kinase inhibitor (SYKi) naive MV4-11 cells (AID 1963823). Further: nearly all actives have a fitted effect of over 40% in size. Further: potency means the concentration at half of the fitted maximal effect. The gist of the method: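 qHTS, SYK inhibitor-naive MV4-11; 500 cells/well; 72 hr compound exposure, 37 C; CellTiter-Glo added, 10 min RT; luminescence read.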
Experiment [3] is described as follows: Viability qHTS for spleen associated tyrosine kinase inhibitor (SYKi) drug resistant MV4-11 cells (AID 1963824). Further: nearly all actives have a fitted effect of over 35% in size. Further: potency means the concentration at half of the fitted maximal effect. The gist of the method:
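CellTiter-Glo luminescence, read 10 min after reagent addition, reports viability after a 72 hr compound exposure. Cells are an MV4-11 line made resistant to SYK inhibition, seeded at 500 per well onto compound-containing plates.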

Experiment [4] can be described thus: Cellular viability qHTS for adrenocortical cancer (ACC) cell line SW-13 (AID 1963989).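 Further: cells grown in serum-free medium with ITS supplement; on the % scale 0 is the no-effect control and ±100 the full control effect; nearly all actives have a fitted effect of over 65% in size.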 The note with it: SW-13 ACC cells viability, CellTiter-Glo, 48 h; activity (max response): active compounds read low. The gist of the method:
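Viability was read as CellTiter-Glo luminescence after 48 h compound treatment (up to 46 uM final) of SW-13 cells grown serum-free; titration curves were fit with a four-parameter logistic model to give IC50 and efficacy.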

Experiment [5] can be described thus: Cellular viability qHTS for adrenocortical cancer (ACC) cell line NCI-H295R (AID 1963990).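 Further: 0% = DMSO only wells and -100% = full killing with cytotoxic reference compound; nearly all actives have a fitted effect of over 60% in size.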 The procedure, abridged:
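CellTiter-Glo ATP luminescence, read 48 h after compound addition, measured viability of NCI-H295R adrenocortical cells grown serum-free with ITS. Final concentrations spanned up to 46 uM. Data normalized to DMSO and doxorubicin, fitted for IC50 and maximal response.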

Experiment [6] in a line: Quantitative highthroughput screen to assess conditional lethalithy of NOMO1 cells grown in RPMI1640 with dialyzed fetal bovine serum (RPMI+ds) (AID 1963877).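 Further: series mostly up to about 46 µM; 100% = DMSO control wells and 0% = empty wells; nearly all actives have a fitted effect of over 30% in size.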 The procedure, abridged: (§1)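 Each medium arm—HPLM with 10% dialyzed FBS, or RPMI1640 with 5 mM glucose and 10% untreated or dialyzed FBS—was screened against an 11-point, 3-fold compound titration for 48 h at 37 °C, with CellTiter-Glo luminescence as endpoint.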

A short description of experiment [7]: Quantitative highthroughput screen to assess conditional lethalithy of NOMO1 cells grown in Human Plasma-Like Medium with dialyzed fetal bovine serum (HPLM+ds) (AID 1963878).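 Further: 100% = DMSO wells and 0% = empty wells on each plate; nearly all actives have a fitted effect of over 35% in size.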 The procedure, abridged:
as §1

A short description of experiment [8]: Quantitative highthroughput screen to assess conditional lethalithy of SEM cells grown in Human Plasma-Like Medium with dialyzed fetal bovine serum (HPLM+ds) (AID 1963882). Further: series mostly up to about 46 µM; nearly all actives have a fitted effect of over 35% in size. The gist of the method:
as §1

Experiment [9] can be described thus: Quantitative highthroughput screen to assess conditional lethalithy of SEM cells grown in RPMI1640 with dialyzed fetal bovine serum (RPMI+ds) (AID 1963884).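 Further: series mostly up to about 46 µM; 100% = DMSO control wells and 0% = empty wells without cells; nearly all actives have a fitted effect of over 35% in size.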 The gist of the method:
as §1

A short description of experiment [10]: Quantitative highthroughput screen to assess conditional lethalithy of P12 Ichikawa cells grown in Human Plasma-Like Medium with dialyzed fetal bovine serum (HPLM+ds) (AID 1963879). The note with it: Potency: viability. The procedure, abridged:
as §1

A short description of experiment [11]: Quantitative highthroughput screen to assess conditional lethalithy of SEM cells grown in RPMI1640 with unreated serum (RPMI+s) (AID 1963883). The procedure, abridged:
as §1

Several values for one entry are separate records, joined by “and”; a condition that tells them apart may be missing. Equal values may be shown once. Results filed as inconclusive are left out. Unmarked numbers belong to inactive results. Activity calls are given as the source filed them. The call rests on the fitted dose curve; in most records, active means well fitted curve in the direction sought with a large enough effect; inconclusive means small, poorly fitted or top-dose-only effect, or another doubt; inactive means no such curve, though single readings can be large; an effect the other way counts as inactive or inconclusive.

Cytochrome P450 3A7 (Homo sapiens), sequence (P24462 whole entry, looked up): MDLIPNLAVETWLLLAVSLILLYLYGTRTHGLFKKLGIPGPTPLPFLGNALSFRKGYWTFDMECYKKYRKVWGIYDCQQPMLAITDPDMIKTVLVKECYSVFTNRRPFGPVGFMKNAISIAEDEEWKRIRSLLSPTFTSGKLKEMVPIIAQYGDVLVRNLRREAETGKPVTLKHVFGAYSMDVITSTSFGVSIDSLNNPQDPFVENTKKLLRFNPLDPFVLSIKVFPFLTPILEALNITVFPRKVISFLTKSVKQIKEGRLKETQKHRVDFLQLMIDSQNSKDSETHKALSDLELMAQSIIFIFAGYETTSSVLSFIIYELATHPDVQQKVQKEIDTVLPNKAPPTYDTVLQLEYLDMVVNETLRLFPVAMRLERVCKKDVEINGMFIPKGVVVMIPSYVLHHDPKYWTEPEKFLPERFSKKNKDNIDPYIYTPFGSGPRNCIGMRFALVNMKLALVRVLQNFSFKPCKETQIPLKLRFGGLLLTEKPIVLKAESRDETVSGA

Consider `Oc1cccc2cccnc12`, for which the Potency entry in [1], in [2], in experiment [3] and in experiment [5] was “inactive” in each case. For the same compound, the activity (max response) in [4] is -4.07% and 11.1%.

Take `NP(N)(=O)NC(=O)c1ccc(F)cc1`: the Potency result in [1], in experiment [2], in [3] and in experiment [5] was “inactive” each time. In experiment [4], the activity (max response) was 6.62%.

Take `CCC1(C2=NCCN2)Cc2ccccc2O1` (stereo not given): the Potency entry in experiment [1], in experiment [2], in [3] and in experiment [5] was “inactive” in each case. Also, the activity (max response) in experiment [4] is 12%.

With `COP(=S)(OC)Oc1cc(Cl)c(Cl)cc1Cl`, in experiment [1], the Potency is 13.8 µM (active). The Potency entry in experiment [2], in experiment [3] and in experiment [5] was “inactive” in each case. Moreover, the activity (max response) in experiment [4] was 7.21%.

Turning to `CNC(C)(C)Cc1ccccc1`, the Potency entry in [1], in [2], in experiment [3] and in [5] was “inactive” in each case. Besides, the activity (max response) in [4] is -4.09%.

Consider `c1ccc(C2CC2)c(OCC2=NCCN2)c1`, for which the Potency result in [1], in experiment [2], in experiment [3] and in [5] was “inactive” throughout. The activity (max response) in experiment [4] is -5.68%.

Turning to `CN(C)CCc1ccc(O)cc1`, the Potency entry in experiment [1], in experiment [2], in experiment [3], in experiment [6], in [7] and in experiment [8] was “inactive” each time. Besides, the Potency entry in [9] and in experiment [5] was “inactive” throughout.

For the compound `CC(Cc1ccc(O)cc1)NCC(O)c1cc(O)cc(O)c1` (stereo not given), the Potency result in [1], in experiment [2], in experiment [3] and in experiment [5] was “inactive” throughout. For the same compound, the activity (max response) in [4] was 10.9%.

Regarding `C[C@@H]1CN(C2CCC(C#N)(c3ccc(F)cc3)CC2)CC[C@]1(C(=O)O)c1ccccc1` (stereo not given in full), the Potency result in [1], in experiment [2], in experiment [3] and in [5] was “inactive” in each case. Moreover, in experiment [4], the activity (max response) was -0.484%.

For `O=C(CCCCl)c1ccc(F)cc1`, the Potency result in experiment [1], in experiment [2], in experiment [3] and in experiment [5] was “inactive” in each case. In [4], the activity (max response) was 6.97%.

Regarding `CCN(CC)C(C)C(=O)c1ccccc1` (stereo not given), the Potency entry in experiment [1], in experiment [2], in [3] and in [5] was “inactive” in each case. In addition, in experiment [4], the activity (max response) is 11.1%.

Regarding `O=[N+]([O-])/N=C1\NCCN1Cc1ccc(Cl)nc1`, the Potency result in experiment [1], in experiment [2] and in [3] was “inactive” throughout. Also, in experiment [4], the activity (max response) is -5.88%.

As for `CCN(C(C)=O)c1cccc(-c2ccnc3c(C#N)cnn23)c1`, the Potency entry in experiment [1], in experiment [2], in [3] and in experiment [5] was “inactive” each time. In [4], the activity (max response) was -7.67%.

For the compound `[N-]=[N+]=CC(=O)OC[C@H](N)C(=O)O`, the Potency entry in experiment [1], in experiment [2], in experiment [3] and in experiment [5] was “inactive” throughout. For the same compound, the activity (max response) in experiment [4] is -8.61%.

For the compound `CC(C)NCC(O)c1ccc([N+](=O)[O-])cc1` (stereo not given), the Potency entry in experiment [1], in experiment [2] and in experiment [3] was “inactive” throughout. The activity (max response) in [4] is -6.95%.

For `CC(C)NC(C)C`, the Potency entry in experiment [1], in experiment [2], in experiment [3] and in experiment [5] was “inactive” each time. For the same compound, the activity (max response) in experiment [4] was 17.3%.

As for `C[C@@H](N)[C@@H](O)c1ccccc1`, the Potency result in experiment [1], in experiment [2], in experiment [3] and in experiment [5] was “inactive” throughout.

As to `COC(=O)[C@@H](N)CCCN/C(N)=N/[N+](=O)[O-]`, the Potency entry in experiment [1], in experiment [2], in experiment [3] and in [5] was “inactive” in each case. In addition, the activity (max response) in experiment [4] was 3%.

Take `N[C@@H]1C[C@H]1c1ccccc1`: the Potency result in experiment [1] and in experiment [5] was “inactive” in each case. Moreover, the Potency in experiment [2] is 16.6 µM (active); in experiment [3], 11.9 µM (active) and 3.72 µM (active). Also, in experiment [4], the activity (max response) is 6.98%.

For `NCC(CC(=O)O)c1ccc(Cl)cc1` (stereo not given), the activity change, negative = inhibition in experiment [1] was -9.7% [at 0.91 µM]. In experiment [2], the viability (% of control) was 90.7% [at 0.588 µM]. In addition, the viability, % of control in [3] was 103% [at 0.588 µM]. The activity (max response) in [4] is -6.89%. Moreover, the activity change, negative = viability loss in experiment [5] is -4.36% [at 0.587 µM].

As to `O=C(Oc1ccc([N+](=O)[O-])cc1)N1CCN(Cc2cccc(Oc3ccccc3)c2)CC1`, the Potency result in [1], in experiment [10] and in experiment [11] was “inactive” in each case. For the same compound, the Potency in [2] was 16.4 µM (active); in experiment [3] it was 13.2 µM (active).

As to `NN=C(N)N`, the Potency result in experiment [1], in experiment [2] and in experiment [3] was “inactive” each time. Also, the activity (max response) in experiment [4] is 12.8%.

Regarding `Oc1ccc(Cl)cc1`, the Potency result in [1], in experiment [2], in experiment [3] and in experiment [5] was “inactive” throughout. Further, in experiment [4], the activity (max response) is 10.2%.

As to `CCOC(=O)NC(C)(C)Cc1ccc(Cl)cc1`, the Potency entry in experiment [1], in experiment [2] and in experiment [3] was “inactive” in each case. In experiment [4], the activity (max response) was -3.94%.

For `CC(C)(N)Cc1ccc(Cl)cc1`, the Potency entry in experiment [1], in experiment [2], in experiment [3] and in experiment [5] was “inactive” in each case. Further, in experiment [4], the activity (max response) is 9.02%.

As to `CCN[C@H](C)Cc1cccc(C(F)(F)F)c1`, the Potency result in experiment [1], in [2] and in [5] was “inactive” each time. Also, the activity (max response) in experiment [4] is -4.65%.

In the case of `CC(C)(C)NC[C@H](O)c1ccc(O)cc1Cl`, the Potency entry in experiment [1], in [2] and in [5] was “inactive” each time. Also, the activity (max response) in experiment [4] is 9.97%.

Regarding `Nc1ccncc1`, the Potency entry in [1], in [3] and in experiment [5] was “inactive” in each case. Moreover, in experiment [4], the activity (max response) was 11.8%.

As to `Cc1cc(C(=O)CN2CCCC2)c(C)n1-c1ccc(F)cc1`, in experiment [1], the Potency result is “inactive”. In addition, the Potency in [3] is 16.4 µM (active).

As for `O=C1c2ccccc2C(=O)c2ccccc21`, the Potency entry in experiment [1] and in [2] was “inactive” throughout. Also, the activity (max response) in experiment [4] is 3.51%.
